From PubChem BioAssay AID588511 (Johns Hopkins Ion Channel Center, 2011)
Out of some 310,000 compounds screened, about 3,600 (1.2%) were called active.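 Rule for the calls: active = ratio plate-corrected score three or more library SD toward inhibition, starting fluorescence score within five deviations; inactive = the rest.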 For the sample, actives were picked, then their nearest neighbours and some compounds at random.

These compounds were tested against Anoctamin-1 (Mus musculus) (UniProt Q8BHY3) (assay: TMEM16A chloride channel inhibitors, primary screen, cell-based, HTS (AID 588511;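 for normalized B-score (activity score, 25-100; higher = stronger inhibition): score derived from kinetic fluorescence span divided by baseline fluorescence per well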)). Conditions: HEK293 TMEM16A/YFP iodide influx fluorescence, ionomycin; at 10 µM.
Sequence of Anoctamin-1 (Mus musculus) (Q8BHY3 whole entry, looked up): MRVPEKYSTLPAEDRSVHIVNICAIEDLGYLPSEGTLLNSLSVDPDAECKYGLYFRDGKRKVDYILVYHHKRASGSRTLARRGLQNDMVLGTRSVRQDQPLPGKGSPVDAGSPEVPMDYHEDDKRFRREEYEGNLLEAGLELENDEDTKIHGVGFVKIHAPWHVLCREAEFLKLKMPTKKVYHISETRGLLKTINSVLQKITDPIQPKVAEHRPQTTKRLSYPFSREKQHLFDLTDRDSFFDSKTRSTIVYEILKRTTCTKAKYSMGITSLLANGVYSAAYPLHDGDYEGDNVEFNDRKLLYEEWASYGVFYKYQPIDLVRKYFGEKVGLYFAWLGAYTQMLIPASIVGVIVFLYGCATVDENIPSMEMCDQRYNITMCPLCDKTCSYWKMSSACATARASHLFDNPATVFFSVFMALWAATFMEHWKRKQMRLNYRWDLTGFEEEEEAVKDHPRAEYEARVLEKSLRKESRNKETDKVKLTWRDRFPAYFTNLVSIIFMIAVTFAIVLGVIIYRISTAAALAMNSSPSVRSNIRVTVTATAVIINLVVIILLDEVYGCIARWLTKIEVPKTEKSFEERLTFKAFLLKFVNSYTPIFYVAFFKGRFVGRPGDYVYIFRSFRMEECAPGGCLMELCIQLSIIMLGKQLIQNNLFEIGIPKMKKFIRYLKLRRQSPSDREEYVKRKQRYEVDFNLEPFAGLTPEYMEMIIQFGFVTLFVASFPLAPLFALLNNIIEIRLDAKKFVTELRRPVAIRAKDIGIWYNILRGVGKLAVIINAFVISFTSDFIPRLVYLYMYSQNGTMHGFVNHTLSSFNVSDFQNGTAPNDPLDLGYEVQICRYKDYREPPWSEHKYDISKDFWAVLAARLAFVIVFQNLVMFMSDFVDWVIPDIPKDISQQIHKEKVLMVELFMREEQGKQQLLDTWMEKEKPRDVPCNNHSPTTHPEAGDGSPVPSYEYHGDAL

SMILES	normalized B-score (activity score, 25-100; higher = stronger inhibition)
S=C(NCc1cccs1)Nc1ccc(Cl)cc1	25 (active)
CCc1cccc(NC(=O)COC(=O)C2CCN(c3ccc(C(F)(F)F)cn3)CC2)c1	inactive
C[C@H]1CCC(=O)N([C@H](CSc2ccccc2)Cc2ccccc2)CC1	25 (active)
CO[C@@H]1[C@@H](OC(N)=O)[C@@H](O)C(Oc2ccc3c(O)c(NC(=O)c4ccc(O)c(CC=C(C)C)c4)c(=O)oc3c2C)OC1(C)C (some centres undefined)	inactive
COc1ccc(S(=O)(=O)NCCCCOc2ccc(Cl)cc2)cc1	25 (active)
O=C(NCc1ccccn1)C1CCN(S(=O)(=O)c2ccc(Br)cc2)CC1	inactive
Cc1ccccc1CN1CCNC(=O)C1CC(=O)NCCC1=CCCCC1 (centres undefined)	inactive
CCOC(=O)c1cccc(NC(=O)CCn2nnc3ccccc32)c1	100 (active)
CN(C)S(=O)(=O)c1ccc(Oc2ccc(S(=O)(=O)N(C)C)cc2)cc1	inactive
Cc1noc(C)c1COC(=O)COc1ccc(-c2ccccc2)cc1	inactive
CCOn1c(=O)c(=O)n(O)c2ccccc21	inactive
O=C(NC(=S)Nc1ncccn1)c1ccccc1Br	inactive
CCOC(=O)N1CCN(C(=O)c2ccc(S(=O)(=O)Nc3cccc(C(F)(F)F)c3)cc2)CC1	inactive
Fc1ccc2[nH]c3c(N4CCSCC4)ncnc3c2c1	100 (active)
COc1cccc(-n2c(SCC(=O)NC3CCCCC3)nc3n[nH]c(C)c3c2=N)c1	inactive
O=C(CSCc1ccc(Cl)cc1)N1CCCCC1	inactive
O=C(Nc1ccc(NC(=O)c2ccccc2F)cc1)c1ccccc1F	inactive

SMILES	normalized B-score (activity score, 25-100; higher = stronger inhibition)
c1ccc2c(c1)C(=NC1CCCCC1)NC2=NC1CCCCC1	inactive
CC(=O)Nc1ccc(Sc2ccccc2C(=O)N2CCCC2)cn1	inactive
CCn1ccnc1CN(C)C(=O)c1cc(COc2ccc(-n3cncn3)cc2)on1	inactive
Cc1cccc(N)c1SC1CCCCC1O (centres undefined)	inactive
COc1ccccc1CNS(=O)(=O)c1ccc2c(c1)NC(=O)CS2	inactive
COc1ccc(C2C(C(C)=O)=C(O)C(=O)N2c2nccs2)cc1 (centres undefined)	inactive
COc1cc(C(=O)N(C)Cc2cccc(OC)c2OC)ccc1OCC(=O)Nc1cccc(C(F)(F)F)c1	100 (active)
Nc1nc(-c2ccccc2)cc(-c2ccccc2)n1	inactive
Cc1ccc(-c2nn(-c3ccc(F)cc3)cc2C(=O)NCC(c2cccs2)N2CCOCC2)cc1 (centres undefined)	inactive
Oc1ccccc1N1CCN(c2ncnc3sc(-c4ccccc4)cc23)CC1	inactive
Cc1onc(-c2ccccc2)c1C(=O)NNC(=S)NC(=O)c1ccc(F)cc1	inactive
O=S(=O)(Nc1ccccc1Br)c1cccs1	inactive
O=C(CCCN1C(=O)/C(=C\c2ccccc2)SC1=S)Nc1ccccc1O	inactive
Cc1oc2nc(SCC(=O)NCc3cccnc3)nc(N)c2c1C	100 (active)
O=[N+]([O-])C(=c1ccc2c(c1)N1C3=C(CCCC3)CC3CCCCC31N=2)[N+](=O)[O-] (centres undefined)	inactive
Cc1ccc(O)c(/C=N/NC(=O)COc2ccc3c(C)cc(=O)oc3c2)c1	inactive
CN(C)C(=O)CCC(=O)N1CCCCC1C(=O)Nc1ccc(Oc2ccccc2F)cc1 (centres undefined)	inactive
